Screening results from PubChem.
SARS PLpro yeast: qHTS of Yeast-based Assay for SARS-CoV PLP; S. cerevisiae expressing SARS-CoV PLpro, growth rescue; actives 0.19% (n = 330,000); AID 485353, 2010; Potency, µM (series often up to 32.9 µM), for the others: at the top dose activity, positive = growth rescue, most hits filed as activators; further: 0% is about no effect; nearly all actives have a fitted effect of over 55% in size
AMA1 RON2 block: qHTS for Inhibitors of AMA1-RON; Towards Development of Antimalarial Drug Lead: Primary Screen; Plasmodium falciparum AMA1 (3D7) - RON2 peptide interaction; AlphaScreen AMA1-biotinylated RON2 peptide binding; Potency, µM (top dose mostly 58.2 µM), inactives show at the highest dose activity change, negative = inhibition, actives largely listed as inhibitors; actives 0.2% (n = 360,000); active means well fitted inhibition curve with a large enough effect; inconclusive means small, poorly fitted or top-dose-only effect; inactive means no such curve, though single readings can be large or run the other way;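 further: 0% = vehicle wells and -100% = peptide control; nearly all actives have a fitted effect of over 45% in size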
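AMA1 (3D7) with his tag at 25 nM final met compounds first, then biotinylated RON2 peptide at 25 nM; detection used donor plus acceptor beads, 10 µg/mL apiece, read by AlphaScreen after 30 min at room temperature.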
NS1 inh: qHTS Assay for Inhibitors of Influenza NS1 Protein Function; Potency, µM (top dose mostly 46.1 µM), without a hit: at the top dose activity, positive = more growth; actives 0.4% (n = 270,000); AID 2326, 2010; further: actives are rising curves; nearly all actives have a fitted effect of over 50% in size
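Recovery from NS1-induced slow growth read by OD600 in budding yeast switched to galactose assay medium (pH 6.0, -URA) at 1:100 dilution. Compound 23 nl per well; the matching strain lacking NS1 serves as control.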
Starred values were filed as active, the others as inactive; ? = inconclusive; · = not tested or not shown; [ ] = another dose, or the depositor's remark. Rows were chosen to be rich in hits. Some 0.65% of all compounds tested hit in one or more screens of this group. Unless noted, the call rests on the fitted dose curve. Potency means the concentration at half of the fitted maximal effect.

SMILES	SARS PLpro yeast	AMA1 RON2 block	NS1 inh
O=C1C(c2ccccc2)=[N+]([O-])c2ccccc21	1%	13µM*	·
Cc1ccc(Cn2c(=N)n(CC(O)COc3ccccc3)c3ccccc32)cc1 (configuration not stated)	-1%	6%	6%
O=C(CN1CCN(S(=O)(=O)N2CCOCC2)CC1)Nc1cc(Cl)cc(Cl)c1	-1%	-11%	-16%
CCCc1cc(-c2n[nH]c(=S)n2C(C)c2ccccc2)cs1 (configuration not stated)	22µM*	58%	-2%
Cc1ccc(C(=O)N/C(=C\c2ccco2)C(=O)NCCCn2ccnc2)cc1C	-5%	17µM*	?
Cc1cccc(N2C(=O)c3cccc4c(N5CCCCC5)c([N+](=O)[O-])cc(c34)C2=O)c1C	-13%	-1%	-5%
CC(=O)/C(=N/Nc1ccccc1[N+](=O)[O-])N1CCCc2ccccc21	-2%	8.9µM*	1%
O=c1[nH]c(=S)[nH]c2c1C(c1ccc(F)cc1)OC(CCOCc1ccccc1)C2 (configuration not stated)	·	106%	·
CCCN1CN(Cc2ccccc2)CNC1=S	11µM*	3%	0%
Cc1ccccc1-c1cc2nc(NCc3ccc(N(C)C)cc3)n(C)c(=O)c2s1	·	18µM*	·
CN(C)c1ccc(N=Nc2ccccc2C(=O)OCC(=O)N2CCCCCC2)cc1	-43%	18µM*	-19%
CC1CCCN(CCCNS(=O)(=O)c2ccc3c(c2)CCN3C(=O)C2CC2)C1 (configuration not stated)	1%	-12%	6%
N#Cc1sc(NCc2ccccn2)nc1Cl	-2%	2%	4%
C[C@]12CCC[C@H](O1)[C@H]([C@@H](O)c1ccccc1)O2	2%	38%	·
Cc1ccc2ccc(C(Nc3cccc(C(F)(F)F)c3)c3cccnc3)c(O)c2n1 (configuration not stated)	10µM*	78%	5%
CCN1c2ccccc2N(C)C1(C)c1ccccc1 (configuration not stated)	-23%	32µM*	22%
COc1ccc(S(=O)(=O)N2CCOC23CCN(C(=O)c2ccccc2OC)CC3)cc1	?	5%	·
CC(=O)NCc1c(Cl)cccc1-n1cccc1	10µM*	5%	?
O=C(C[C@H]1C/C=C\CC[C@H](Cc2ccc(F)cc2)C(=O)OC[C@H]2CCCN2C1=O)NCCO	0%	34%	·
O=C(O)C1CCCCN1C(=O)c1ccc(S(=O)(=O)N2CCCCCC2)cc1 (configuration not stated)	-9%	-1%	·
COc1cc(Cl)c(C)cc1NC(=O)COC(=O)CCc1nc2ccccc2c(=O)[nH]1	-1%	7%	·
COc1ccccc1N1CCN(C(c2ccc(N(C)C)cc2)c2nnnn2CCc2ccccc2)CC1 (configuration not stated)	2%	20µM*	11%
C(=N\n1cnc2ccccc21)/c1cccnc1	10%	-5%	-5%
C[C@H](CO)N1C[C@H](C)[C@H](CN(C)C(=O)NC2CCCCC2)Oc2ncc(Br)cc2C1=O	·	-19%	·
O=C(COc1ccc(Br)cc1)NNC(=S)NCc1ccccc1	-3%	39%	9%
SMILES	SARS PLpro yeast	AMA1 RON2 block	NS1 inh
CCOC(=O)CCCCC(=O)c1[nH]c(=O)[nH]c1CN1CCOCC1	-2%	9.5µM*	-6%
CNC(=S)NNC(=O)COc1cccc(C)c1C	10µM*	116%	-11%
Cc1ccc(-c2cc(=O)c3cc(C)ccc3[nH]2)cc1	4%	-5%	6%
CCOC(=O)CN1CC23C=CC(O2)C(C(=O)Nc2cc(OC)ccc2OC)C3C1=O (configuration not stated)	12%	-4%	8%
CC1CN(CCOc2cccc(Oc3ccccc3)c2)CC(C)O1 (configuration not stated)	-4%	25µM*	-53%
COc1cccc(C(c2c(NC(=O)c3ccccc3)sc(C)c2C)N2CCN(C)CC2)c1 (configuration not stated)	4%	10%[2.32 µM]	5%
COCc1ccc(O)c2ncccc12	-35%	25µM*	-141%
S=C(NCCN1CCOCC1)NC1CCCC1	-1%	-2%	·
Cc1cccc(C)c1NC(=O)C1(C)CSCC(=O)N1CC(C)C (configuration not stated)	·	2%	·
COc1ccc(Cl)cc1S(=O)(=O)N(C)CC(=O)N1CCOCC1	0%	11%	9%
CCC(=O)NC(=S)Nc1ccc(N2CCOCC2)cc1	-1%	3%	8%
C[C@H](CO)N1C[C@H](C)[C@H](CN(C)S(=O)(=O)c2cccc(F)c2)Oc2cc(Br)ccc2S1(=O)=O	·	-2%	·
COc1ccccc1NC(=O)Nc1ccccc1C(=O)NCCCN1CCOCC1	0%	22%	2%
CC(=O)Nc1ccc(NC(=O)C(C)N(C)CC(=O)Nc2ccccc2Br)cc1 (configuration not stated)	0%	65%	-3%
CN(C)c1ccc(CN2CCCCC2)cc1	2%	17%	-3%
CC(=O)Oc1cccc2c1C(=O)c1c(OC(C)=O)cc(C(=O)O)cc1C2=O	14%	4%	-37%
Cc1csc(NC(=O)C2CCN(S(=O)(=O)c3cccs3)CC2)n1	0%	-13%	·
Cc1ccc(Nc2nc(NCCCN3CCOCC3)nc(N)c2[N+](=O)[O-])cc1C	-7%	-13%	-1%
c1ccc(COc2cccc(CN3CCc4ccccc4C3)c2)cc1	3%	-1%	0%
NC(=O)c1ccnc2c(O)cccc12	-5%	·	·
Cc1nnc(-c2ccccc2)c(=O)n1/N=C/c1c(O)ccc2ccccc12	3.2µM*	-26%	-48%
CC[C@H](C)[C@H](NC(=O)OCc1ccccc1)C(=O)OCC(=O)N1CCN(c2ccc(F)cc2)CC1	·	-8%	·
CN(C)C(CNC(=O)c1cc(-c2ccco2)nc2ccccc12)c1ccccc1 (configuration not stated)	10µM*	?	·
O=C(C(=O)c1ccc(O)c(O)c1)c1ccc(O)c(O)c1	·	24%	·
O[C@@H](c1cc(C(F)(F)F)nc2c(Cl)cc(Cl)cc12)C1CCCCN1 (some centres not stated)	·	·	-3%
SMILES	SARS PLpro yeast	AMA1 RON2 block	NS1 inh
CC(=O)[C@]1(O)CC[C@@H]2[C@H]3C[C@@H](C)C4=CC(=O)CC[C@@]4(C)C3[C@@H](O)C[C@]21C (some centres not stated)	·	·	-3%
CCN(CC)CCN1C(=O)/C(=C\c2ccc(Cl)c([N+](=O)[O-])c2)SC1=Nc1ccc(OC)cc1	-9%	?	-3%
CN1CCN(c2cc(N3CCN(C(=O)c4ccco4)CC3)c3c4c(onc24)-c2ccccc2C3=O)CC1	-5%	18µM*	0%
CN(CC(=O)Nc1ccc(Cl)c(Cl)c1)C(=O)C1CCC1	1%	-3%	·
COc1cccc(CN2CCN(Cc3cccc(F)c3)CC2)c1	-10%	16µM*	-3%
CN(C)c1ccc(NC(=O)CSc2nnc(-c3ccco3)c(-c3ccco3)n2)cc1	-2%	18µM*	-4%
Cc1ccc(S(=O)(=O)NC2CCSC2=O)cc1C (configuration not stated)	6%	-1%	·
